According to PubChem BioAssay AID504850 (National Center for Advancing Translational Sciences (NCATS), 2011):
Out of some 2,300 compounds screened, about 1,200 (52%) were called active. Another 34% or so got no clear call; they are omitted. The call rests on the fitted dose curve; in most records, active means well fitted inhibition curve with a large enough effect; inconclusive means small, poorly fitted or top-dose-only effect, or effect the other way; inactive means no such curve, though single readings can be large or run the other way. So high a share suggests a set chosen from earlier hits. The list shows a part of the results.

Experiment: Confirmation screen for delayed death inhibitors of the malarial parasite plastid, 48 hour incubation; further: nearly all actives have a fitted effect of over 65% in size
Conditions: P. falciparum-infected erythrocytes, luciferase growth; series mostly up to 28.7 µM
Summary of the method: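 Erythrocytes infected with luciferase-expressing P. falciparum (2% hematocrit, 0.1% parasitemia) incubated with compounds 48 hours at 37 C, 5% CO2, in RPMI/Albumax. Growth inhibition scored as reduced luminescence after detection reagent.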
Potency means the concentration at half of the fitted maximal effect.

SMILES | Potency
O=S(=O)(c1ccc(F)cc1)N1CCN(c2nc(-c3ccc(F)cc3)cs2)CC1 | 14.1 µM (active)
N#CCc1ccc(C(=O)c2ccccc2F)s1 | inactive
O=C(CCN1C(=O)c2ccccc2C1=O)C1=NN[C@@H]2C(=O)N(c3ccc(F)cc3)C(=O)[C@H]12 | inactive
CCCCCCCNC(=O)C1(CC2CC(c3ccc(Cl)cc3)=NO2)CCN(C(=O)Cc2ccc(F)cc2)CC1 (stereo not drawn) | 11.2 µM (active)
CC(=O)Oc1ccc(-c2csc(Nc3cccnc3)n2)cc1 | inactive
COc1cccc2cc(C(=O)NCc3ccc(Cl)cc3)c(=N)oc12 | inactive
NC(=S)Nn1c(-c2ccccc2)nc2ccccc2c1=O | inactive
Cc1cccc(CN2C(=O)c3ccccc3S(=O)(=O)c3ccc(C(=O)NCCCN4CCCC4)cc32)c1 | 3.98 µM (active)
COc1cccc2sc(NNC(=O)c3nc4ccccc4s3)nc12 | 15.8 µM (active)
COc1ccc(C2c3c(ncn(CCCN4CCOCC4)c3=N)Oc3ccc4ccccc4c32)cc1OC (stereo not drawn) | 5.01 µM (active)
O=C(c1ccccc1Br)N1CCN(c2ccccn2)CC1 | inactive
O=C(C[n+]1cc(Br)cc2ccccc21)c1ccccc1 | 10 µM (active)
CN(CCNC(=O)c1ccc(CS(=O)(=O)c2ccc(Br)cc2)o1)CCc1ccccc1 | 4.47 µM (active)
CCn1c(=O)cc(C(=O)OC)sc1=Nc1ccc(F)c(F)c1 | inactive
O=C(c1cccs1)N1CCC(c2nc3c(nnn3Cc3c(Cl)cccc3Cl)c(=O)[nH]2)CC1 | 7.94 µM (active)
CCN(CC)c1ccc(/C=N/Nc2nc3ccccc3[nH]2)cc1 | 2.82 µM (active)
CC(Oc1ccccc1F)C(=O)Nc1ccc2ccccc2c1 (stereo not drawn) | inactive
Cc1oc(/C=N/NS(=O)(=O)c2ccccc2)cc1Br | inactive
Cc1c(NC(=O)C(C)Sc2nccn2C)c(=O)n(-c2ccccc2)n1C (stereo not drawn) | inactive
COc1ccc(-n2c(=O)/c(=C\c3cccs3)s/c2=C(/C#N)C(=O)N2CCN(C)CC2)cc1 | inactive
COCCNC(=O)/C(C#N)=C/C=C/c1ccccc1[N+](=O)[O-] | 11.2 µM (active)
Nc1nc(SCC(=O)NCC2CCCO2)[nH]c(=O)c1NC(=O)c1ccc(F)c(F)c1 (stereo not drawn) | 12.6 µM (active)
Cn1cc([N+](=O)[O-])c(C(=O)Nc2nccs2)n1 | inactive
O=C(CC(SCCO)c1ccc(F)cc1)c1ccco1 (stereo not drawn) | inactive

SMILES | Potency
CC(C)(C)Nc1nc(Cl)nc(NC2CCCCC2)n1 | 14.1 µM (active)
CCCc1cc(NCCCN2CCOCC2)n2c(nc3ccccc32)c1C#N | 8.91 µM (active)
CCOC(=O)c1cc(-c2ccccc2)sc1NC(=O)C(C)OC(=O)c1cccnc1Cl (stereo not drawn) | 11.2 µM (active)
Cc1cccc(C(=O)Nc2ccccc2SCC2CSc3nc4ccccc4c(=O)n32)c1 (stereo not drawn) | 11.2 µM (active)
CCOc1ccc(-n2c(N)c(-c3nc4ccccc4n3C)c3nc4ccccc4nc32)cc1 | 3.98 µM (active)
CCN(CC)c1ccc(/C=C/c2cccc[n+]2C)c(OC)c1 | 1.12 µM (active)
CCOC(=O)Cn1c(S(=O)(=O)Cc2cccc(F)c2)nc(-c2ccccc2)c1-c1ccccc1 | 11.2 µM (active)
COc1ccc(/C=C/C(=O)c2ccc([N+](=O)[O-])o2)cc1OC | 11.2 µM (active)
Cc1cccc(Nc2nc3c(S(=O)(=O)c4ccccc4)nnn3c3ccccc23)c1C | 4.47 µM (active)
Cc1ccccc1NC(=O)Cc1nnc(SCC(=O)NC2CCCCC2)n1C | inactive
COc1cccc(CN2CCN(c3nc4nonc4nc3N3CCCCC3)CC2=O)c1 | 10 µM (active)
COc1ccc(CNCc2ccc3ccccc3c2)c(OC)c1 | 11.2 µM (active)
COc1ccc(C)cc1NC(=O)C1CCN(S(=O)(=O)c2ccc3c(c2)NC(=O)CO3)CC1 | 12.6 µM (active)
CCOc1cc(/C=C2/C(=O)ON=C2C)ccc1OCc1ccccc1 | inactive
O=C(Nc1cccc(Br)c1)c1ccc2snnc2c1 | inactive
Clc1ccc(-c2c[n+](Cc3ccc(Cl)cc3Cl)c3n2CCCCC3)cc1 | 1.26 µM (active)
Cc1ccc(NC(=O)COc2ccccc2C#N)cc1S(=O)(=O)N1CCCCCC1 | 14.1 µM (active)
CCOC(=O)N1CCN(C(=O)c2ccc3c(c2)N(Cc2cc(C)ccc2C)C(=O)c2ccccc2S3=O)CC1 (stereo not drawn) | 4.47 µM (active)
N#Cc1cc(Oc2cccc3cccnc23)c(-n2nnc3ccccc32)cc1C#N | 5.01 µM (active)
Cc1ccc(S(=O)(=O)Nc2cc(=O)[nH]c(SCc3ccc(Cl)cc3)n2)cc1 | 11.2 µM (active)
O=C(CCN1C(=O)/C(=C\c2ccc(F)cc2)SC1=S)Nc1ccccc1 | inactive
COc1ccc([N+](=O)[O-])c(S(=O)(=O)c2ccc(Cl)cc2)n1 | inactive
Cc1ccc(S(=O)(=O)N2CCN(C(=O)c3ccc(Br)o3)CC2)c(C)c1 | 10 µM (active)
CC(C)NC(=O)c1onc(CSc2cccc(F)c2)c1C(=O)O | inactive

SMILES | Potency
CC1CCCN(Cc2c(O)ccc3c(=O)c(-c4nc5ccccc5s4)c(N)oc23)C1 (stereo not drawn) | 0.316 µM (active)
COC(=O)c1c(-c2ccccc2)csc1NC(=O)c1c(-c2ccccc2)noc1C | 14.1 µM (active)
C=C1C(=O)O[C@@H]2C[C@@H](C)[C@@H]3C=CC(=O)[C@@]3(C)[C@@H](OC(C)=O)[C@H]12 | 1.58 µM (active)
Cc1ccc(NS(=O)(=O)c2ccc(-c3cnc(C4CC4)o3)cc2)c(C)c1 | 5.01 µM (active)
CCCCN1/C(=C/c2cccc[n+]2C)Sc2cc(NC(C)=O)ccc21 | 3.16 µM (active)
CC(C)C[C@H](NC(=O)c1[nH]cnc1C(=O)Nc1ccc(CNC(=O)OC(C)(C)C)cc1)C(=O)OC(C)(C)C | 6.31 µM (active)
NCCCNc1nc(N)c([N+](=O)[O-])c(NC2CCCCC2)n1 | 3.98 µM (active)
N#C/C(=C\c1ccc(-c2ccc(C(=O)O)cc2)o1)C(=O)Nc1ccc(F)cc1 | 14.1 µM (active)
CCOc1ccc(-c2cc(C(=O)O)c3ccccc3n2)c(OCC)c1 | inactive
COc1ccc(/C=C/C(=O)NC(=S)NN2CCCCC2c2cccnc2)cc1 (stereo not drawn) | 12.6 µM (active)
COc1ccc2nc3oc(C(=O)NCc4cccs4)cc3cc2c1 | 3.55 µM (active)
COc1ccccc1NC(=O)c1ccc2nc(-c3ccccc3)c(-c3ccccc3)nc2c1 | inactive
NNC(=O)CSc1nc(-c2ccccc2)cn1-c1ccccc1 | inactive
COc1ccccc1Nc1nnc(SCC(=O)Nc2nc(-c3ccc(F)cc3)cs2)s1 | 11.2 µM (active)
O=C(c1ccc2c(c1)N(Cc1cccc(Cl)c1)C(=O)c1ccccc1S2(=O)=O)N1CCN(c2ccccn2)CC1 | 3.98 µM (active)
CCCC(=O)N1CCN(c2ccc(NC(=O)c3ccc([N+](=O)[O-])o3)cc2)CC1 | 7.08 µM (active)
O=C1CN(C(=O)c2ccc(Cl)c(S(=O)(=O)N3CCc4ccccc43)c2)c2ccccc2N1 | 12.6 µM (active)
CCOC(=O)C1CCN(c2c(NCc3ccc(C(=O)NCCC(C)C)cc3)c(=O)c2=O)CC1 | 2.24 µM (active)
CCC(C)[C@H](NC(=O)[C@H](Cc1ccccc1)n1c(=O)[nH]c2ccccc2c1=O)C(=O)NCC1CCC(C(=O)O)CC1 (stereo partly drawn) | 12.6 µM (active)
OC1C2(Cc3ccccc3)CN3CCN(C2)CC1(Cc1ccccc1)C3 (stereo not drawn) | 2 µM (active)
Cc1cccc(-n2ccc(=O)c(C(=O)Nc3ccc(S(=O)(=O)N4CCOCC4)cc3)n2)c1 | 11.2 µM (active)
N=C(N)c1ccc(/C=C/c2ccc(C(=N)N)cc2O)cc1 | 0.708 µM (active)
C=CCN1C(=O)[C@@H]2Cc3c([nH]c4ccccc34)C(c3ccc(O)cc3)N2C1=S (stereo partly drawn) | 12.6 µM (active)
Nc1nnnn1/N=C/C(Br)=C/c1ccccc1 | 12.6 µM (active)

SMILES | Potency
Cc1cc(C)c(OCC(O)CNC(C)(C)C)c(C)c1 (stereo not drawn) | 11.2 µM (active)
O=C(CSc1c2c(nc3ccccc13)CCCC2)NCc1ccco1 | inactive
C=CCN(CC=C)C(=O)C1CCN(S(=O)(=O)c2ccc(N3CCCC3=O)cc2)CC1 | 14.1 µM (active)
COc1ccc(C(=O)/C=C/c2cccnc2)c(OC)c1 | 7.94 µM (active)
Cc1ccc(C(=O)NC2CCCC2)cc1S(=O)(=O)N1CCCCC1 | 11.2 µM (active)
COc1ccc(NS(=O)(=O)c2ccc(N3CCOCC3)c(NC(=O)c3ccc(OC)cc3)c2)cc1 | 11.2 µM (active)
COc1cccc(CNC(=O)c2cc3oc4ccccc4c3n2C)c1OC | inactive
O=S1(=O)C=C(Sc2nc3cc(Cl)ccc3o2)c2ccccc21 | 11.2 µM (active)
CCOc1ccccc1CNC(=O)c1cc2oc3ccccc3c2n1CC | 14.1 µM (active)
CCOC(=O)C(CC)(CC)C(=O)/C=C/c1ccc(Br)cc1 | 10 µM (active)
O=C(CNC(=O)c1cccc(S(=O)(=O)N2CCc3ccccc32)c1)Nc1ccc(F)c(F)c1F | 12.6 µM (active)
O=C(Cn1c(=O)sc2ccccc21)Nc1nc2c(s1)CCCC2 | inactive
CSC1=NC(C)(C)C=C(/C=C/c2c(Cl)cccc2Cl)N1 | 10 µM (active)
COc1cc(NC(=O)C2CCN(S(=O)(=O)c3ccc(N4CCCC4=O)cc3)CC2)cc(OC)c1 | 14.1 µM (active)
CCCCCNc1nc2sc3c(c2c(=O)n1-c1cccc(Cl)c1)CCN(C)C3 | 7.08 µM (active)
O=C1C(=O)c2ccccc2C(O)=C1C1CCC(c2ccc(Cl)cc2)CC1 (stereo not drawn) | 0.02 µM (active)
CC1C/C(=C/c2ccncc2)C(=O)/C(=C/c2ccncc2)C1 (stereo not drawn) | 3.98 µM (active)
CN1C(=O)C(C)(C)c2cc(S(=O)(=O)NCC3CCC(C(=O)NCc4ccc(F)cc4)CC3)ccc21 (stereo not drawn) | 15.8 µM (active)
COc1cc2c(cc1NC(=O)c1ccc(C(C)(C)C)cc1)CCCC2 | 11.2 µM (active)
C=CCn1c(SCc2cc(=O)n3cc(C)ccc3n2)nnc1-c1ccc(F)cc1 | 14.1 µM (active)
CCCC(=O)N1CCN(c2ccc(NC(=O)c3ccc([N+](=O)[O-])o3)cc2Cl)CC1 | 11.2 µM (active)
